Reference: PubChem BioAssay AID720697 (Broad Institute, 2013)
Results with a measured potency or affinity are listed apart. Results filed as inconclusive are left out. Active and inactive are the calls of the source.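 The calls were made as follows: active = signal loss with fitted half-maximal concentration at or below twice the top valid tested dose in every test run; inconclusive = runs disagree, flat 30 to 70% signal loss, or poor fit; inactive = all runs flat, opposite direction, or potency beyond limit.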

Assay: general mammalian cell viability loss – inhibitor set, cherry-pick, set 2, cytotoxicity control for miR-122 modulator project, dose response (AID 720697);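 also: 0% = median of neutral control wells and -100% = MG132 positive control wells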

| SMILES | outcome | activity change, negative = cytotoxicity |
| --- | --- | --- |
| CCNC(=O)C[C@H]1CC[C@@H]2[C@H](COc3ccc(NC(=O)c4cccs4)cc3C(=O)N2C)O1 | inactive | – |
| CC(=O)Nc1ccc2c(c1)C(=O)N(C)[C@@H]1CC[C@@H](CC(=O)NCc3ccc(Cl)cc3)O[C@H]1CO2 | inactive | – |
| CN(C[C@@H]1[C@@H](c2ccccc2)[C@H](CO)N1C(=O)C1CCC1)C(=O)c1ccccn1 | inactive | – |
| O=C(CNCCC1=CCCCC1)Nc1ccccc1N1CCCCCC1 | inactive | – |
| COCC(=O)N1C[C@H]2[C@@H](c3ccccc31)[C@H](CO)N2C(=O)Nc1ccccc1Cl | inactive | – |
| CC(=O)N(C[C@@H]1N[C@@H](CO)[C@H]1c1ccc(-c2ccccc2)cc1)C(C)C | inactive | – |
| CCN(C[C@@H]1[C@@H](c2ccc(C3=CCCCC3)cc2)[C@@H](CO)N1CC1CC1)C(C)=O | inactive | – |
| Fc1ccc(CN2CCN(c3ncnc4scc(-c5ccc(F)cc5)c34)CC2)cc1 | inactive | – |
| CNC(=O)C[C@@H]1CC[C@@H]2[C@@H](COc3ccc(NC(=O)Nc4ccccc4OC)cc3C(=O)N2C)O1 | inactive | – |
| CC(=O)Nc1ccc(S(=O)(=O)Nc2ccc(S(=O)(=O)Nc3nc(C)cc(C)n3)cc2)cc1 | inactive | – |
| CNC(=O)C[C@@H]1CC[C@@H]2[C@@H](COc3ccc(NC(=O)c4cccc(OC)c4)cc3C(=O)N2C)O1 | inactive | – |
| C/C=C/c1ccc2c(c1)O[C@@H](CN(C)CC1CCCC1)[C@H](C)CN([C@@H](C)CO)S2(=O)=O | inactive | – |
| CCN(C[C@@H]1N[C@@H](CO)[C@H]1c1ccc(-c2cccc(F)c2)cc1)C(=O)CN(C)C | inactive | – |
| COCCNC(=O)C[C@@H]1CC[C@@H]2[C@H](COc3ccc(NS(=O)(=O)c4ccc(Cl)cc4)cc3C(=O)N2C)O1 | inactive | – |
| COc1ccc2c(c1)C(C)=CC(C)(C)N2C(=O)CNCc1ccc2c(c1)OCO2 | inactive | – |
| CNC(=O)C[C@H]1CC[C@@H]2[C@H](COc3ccc(NC(=O)Nc4ccccc4OC)cc3C(=O)N2C)O1 | inactive | – |
| COC(=O)C[C@H]1CC[C@H]2[C@H](COc3ccc(NC(=O)c4cccc(F)c4)cc3C(=O)N2C)O1 | inactive | – |
| OC(c1cc(C(F)(F)F)nc2c(Cl)cc(Cl)cc12)C1CCCCN1 (stereo not given) | inactive | – |
| CC(=O)c1cccc(S(=O)(=O)NCC2CCCCC2)c1 | inactive | – |
| Fc1ccccc1-c1nc(-c2ccncc2)no1 | – | -1.62% [at 6 µM] (inactive) |
| O=C(c1ccccc1)N1C[C@H]2[C@@H](c3ccccc31)[C@@H](CO)N2C(=O)CN1CCOCC1 | inactive | – |
| COCCN(C[C@@H]1[C@@H](c2ccccc2)[C@H](CO)N1C(=O)C1CCC1)C(C)=O | inactive | – |
| CO[C@@H]1CN(C)C(=O)c2ccc(NC(=O)c3nc4ccccc4s3)cc2OC[C@H](C)N(Cc2cccnc2)C[C@H]1C | inactive | – |
| O=C(CSc1nc2ccccc2s1)N1CCOCC1 | inactive | – |
| COCC(=O)Nc1ccc2c(c1)C(=O)N(C)[C@@H]1CC[C@@H](CC(=O)NC3CCCC3)O[C@H]1CO2 | inactive | – |

| SMILES | outcome | activity change, negative = cytotoxicity |
| --- | --- | --- |
| C[C@H](CO)N1C[C@H](C)[C@@H](CN(C)CC2CCCCC2)OCCCC[C@H](C)Oc2ccc(NC(=O)Nc3cccc4ccccc34)cc2C1=O | inactive | – |
| COc1cccc(CNC(=O)C[C@@H]2CC[C@H]3[C@H](COc4ccc(NS(=O)(=O)c5ccccc5F)cc4C(=O)N3C)O2)c1 | inactive | – |
| C[C@@H]1CN([C@@H](C)CO)S(=O)(=O)c2ccc(C3=CCCC3)cc2O[C@@H]1CN(C)C(=O)c1ccc(F)cc1 | inactive | – |
| CCCC(=O)Nc1ccc2c(c1)C(=O)N(C)[C@@H]1CC[C@H](CC(=O)NCCN3CCCCC3)O[C@H]1CO2 | inactive | – |
| O=C(CC(F)(F)F)N1C[C@H]2[C@@H](c3ccccc31)[C@H](CO)N2C(=O)Cc1cccnc1 | inactive | – |
| COc1nnc(-c2ccc(N3CCOCC3)c(NC(=O)c3ccccc3)c2)c2ccccc12 | inactive | – |
| C[C@H]1CCCCO[C@H](CN(C)Cc2ccc3c(c2)OCO3)[C@@H](C)CN([C@@H](C)CO)C(=O)c2cc(NC(=O)Nc3cccc4ccccc34)ccc2O1 | inactive | – |
| CC(=O)N1[C@H](CO)[C@@H](c2ccccc2)[C@H]1CN(C(=O)NC(C)C)C1CCCC1 | inactive | – |
| COCCNC(=O)C[C@H]1CC[C@@H]2[C@@H](COc3ccc(NS(=O)(=O)c4ccc(Cl)cc4)cc3C(=O)N2C)O1 | inactive | – |
| CO[C@@H]1CN(C)C(=O)c2ccc(NC(=O)c3ccc(Oc4ccccc4)cc3)cc2OC[C@H](C)NC[C@H]1C | inactive | – |
| C[C@@H]1CN([C@@H](C)CO)C(=O)c2cc(NC(=O)Nc3cccc4ccccc34)ccc2O[C@@H](C)CCCCO[C@H]1CN(C)CC1CCCCC1 | inactive | – |
| COc1ccc2[nH]c(C(=O)O)c(NS(=O)(=O)c3ccc(Cl)s3)c2c1 | inactive | – |
| COc1ccc(NC(=O)COC(=O)CCCc2c[nH]c3ccccc23)cc1 | inactive | – |
| COc1ccc(S(=O)(=O)N(C)C[C@@H]2Oc3cc(-c4cccc(F)c4)ccc3S(=O)(=O)N([C@@H](C)CO)C[C@H]2C)cc1 | inactive | – |
| CN1C(=O)c2cc(NC(=O)c3cccc(F)c3)ccc2OC[C@@H]2O[C@H](CC(=O)NC3CCC3)CC[C@@H]21 | inactive | – |
| CC(C)C(=O)Nc1ccc2c(c1)C(=O)N(C)[C@@H]1CC[C@@H](CC(=O)N[C@H](C)c3ccccc3)O[C@@H]1CO2 | inactive | – |
| CCCNC(=O)Nc1ccc2c(c1)C(=O)N(C)[C@H]1CC[C@@H](CC(=O)NCC3CCCCC3)O[C@@H]1CO2 | inactive | – |
| CNC(=O)C[C@H]1CC[C@H]2[C@@H](COc3ccc(NC(=O)C(C)C)cc3C(=O)N2C)O1 | inactive | – |
| COc1ccc(C#Cc2ccc3c(c2)O[C@@H](CN(C)C(=O)CN2CCOCC2)[C@@H](C)CN([C@H](C)CO)S3(=O)=O)cc1 | inactive | – |
| COc1ccc(N2CCN(C(=O)CSc3nnc(CNc4ccccc4)o3)CC2)cc1 | inactive | – |
| Cn1c(NC(=O)c2ccco2)c(-c2ccccc2Cl)c(=O)c2ccccc21 | inactive | – |
| COC(=O)C[C@H]1CC[C@@H]2[C@@H](COc3ccc(NC(=O)c4ccc(F)c(F)c4)cc3C(=O)N2C)O1 | inactive | – |
| CCCNC(=O)N1[C@H](CNC(=O)c2ccc(F)cc2)[C@H](c2ccccc2)[C@@H]1CO | inactive | – |
| COc1ccc(C(=O)N2C[C@H]3[C@@H](c4ccccc42)[C@@H](CO)N3C(=O)Cc2ccccn2)cc1 | inactive | – |
| COCC(=O)Nc1ccc2c(c1)C(=O)N(C)[C@@H]1CC[C@H](CC(=O)NCc3ccccc3F)O[C@H]1CO2 | inactive | – |

| SMILES | outcome | activity change, negative = cytotoxicity |
| --- | --- | --- |
| Cc1noc(C)c1NC(=O)Nc1ccc2c(c1)C(=O)N(C)[C@@H]1CC[C@H](CC(=O)N[C@H]3CCN(Cc4ccccc4)C3)O[C@H]1CO2 | inactive | – |
| CO[C@@H]1CN(C)C(=O)c2cc(NC(=O)Nc3ccc(Cl)c(Cl)c3)ccc2OC[C@H](C)NC[C@H]1C | inactive | – |
| Cc1ccc(-c2nnn(CC(=O)N(CC(=O)NCC3CCCO3)c3ccccc3)n2)o1 (stereo not given) | inactive | – |
| C/C=C/c1ccc([C@@H]2[C@@H](CN(C)C(=O)CC)N(C(=O)NC(C)C)[C@H]2CO)cc1 | inactive | – |
| COc1ccc(-c2ccc(C#N)c(OC(=O)c3c(Cl)cccc3Cl)n2)cc1 | – | -5.32% [at 6 µM] (inactive) |
| CCCC(NS(=O)(=O)c1ccc(Br)cc1)C(=O)O (stereo not given) | inactive | – |
| CCN(C[C@H]1N[C@@H](CO)[C@@H]1c1ccc(C2=CCCC2)cc1)C(=O)c1ccncc1 | inactive | – |
| CN1C(=O)c2cc(NS(=O)(=O)c3cccc(F)c3)ccc2OC[C@@H]2O[C@@H](CC(=O)O)CC[C@@H]21 | inactive | – |
| CCN(C[C@H]1N[C@H](CO)[C@H]1c1ccc(C2=CCCC2)cc1)C(=O)c1cccnc1 | inactive | – |
| CCS(=O)(=O)Nc1ccc2c(c1)C(=O)N(C)C[C@@H](OC)[C@H](C)CN(CC1CCCC1)[C@H](C)CO2 | inactive | – |
| COc1cccc(CNC(=O)C[C@@H]2CC[C@@H]3[C@H](COc4ccc(NC(C)=O)cc4C(=O)N3C)O2)c1 | inactive | – |
| COc1ccc(S(=O)(=O)Nc2ccc3c(c2)CC(=O)N([C@@H](C)CO)C[C@@H](C)[C@H](CN(C)Cc2ccc(C(F)(F)F)cc2)O3)cc1 | inactive | – |
| C[C@@H]1CN([C@H](C)CO)C(=O)c2cc(-c3cncnc3)cnc2O[C@H]1CN(C)Cc1ccc(Oc2ccccc2)cc1 | inactive | – |
| CNC(=O)C[C@H]1CC[C@@H]2[C@H](COc3ccc(NS(=O)(=O)c4ccc(F)cc4)cc3C(=O)N2C)O1 | inactive | – |
| COCC(=O)N(C[C@@H]1[C@@H](c2ccccc2)[C@H](CO)N1C(=O)NC(C)C)C(C)C | inactive | – |
| C[C@@H]1CN([C@@H](C)CO)S(=O)(=O)c2ccc(-c3ccccc3)cc2O[C@@H]1CN(C)C(=O)c1ccc2c(c1)OCO2 | inactive | – |
| COCC(=O)Nc1ccc2c(c1)C(=O)N(C)[C@H]1CC[C@@H](CC(=O)NCCCN(C)C)O[C@H]1CO2 | inactive | – |
| C/C=C/c1ccc([C@H]2[C@H](CO)N[C@H]2CN(C)S(=O)(=O)c2ccccc2)cc1 | inactive | – |
| CC(C)CC#Cc1ccc([C@H]2[C@@H](CO)N3CCCCN(S(=O)(=O)Cc4ccccc4)C[C@H]23)cc1 | inactive | – |
| C[C@H]1CN([C@@H](C)CO)C(=O)c2cc(C#CC3CCCC3)cnc2O[C@H]1CN(C)C(=O)Cc1ccccn1 | inactive | – |
| CCNC(=O)C[C@H]1CC[C@H]2[C@@H](COc3ccc(NC(=O)c4ccccc4)cc3C(=O)N2C)O1 | inactive | – |
| CN(C[C@H]1[C@H](c2ccccc2)[C@@H](CO)N1CC1CC1)C(=O)c1cccc(F)c1 | inactive | – |
| CCCNC(=O)C[C@H]1CC[C@@H]2[C@H](COc3ccc(NC(=O)c4cccs4)cc3C(=O)N2C)O1 | inactive | – |
| COC(=O)c1nn(-c2ccccc2)c(Sc2ccc(Cl)cc2)c1/C=N/O | inactive | – |
| CN1C(=O)c2cc(NC(=O)c3cc(F)cc(F)c3)ccc2OC[C@@H]2O[C@@H](CC(=O)O)CC[C@@H]21 | inactive | – |
